According to PubChem BioAssay (NCATS):
Records with an inconclusive call do not appear. Where a call stands in place of a potency, no number is given. The source made the active and inactive calls. The call rests on the fitted dose curve; in most records, active means well fitted cell-killing curve with a large enough effect; inconclusive means small, poorly fitted or top-dose-only effect; inactive means no such curve, though single readings can be large or run the other way.

Assay: Quantitative High-Throughput drug screen in 47 multiple myeloma cell lines against the NCATS MIPE library collection: JIM3_ECACC cell viability assay (AID 1918963; further: nearly all actives have a fitted effect of over 35% in size)
Conditions: JIM3 myeloma viability, CellTiter-Glo ATP, 48 h; series mostly up to 45.8 µM
Source text: PI: Beverly A. Mock Ph.D.
Laboratory of Cancer Biology and Genetics,
Center for Cancer Research, National Cancer Institute,
National Institute of Health, Bethesda, Maryland
Drug resistance and disease progression are common in multiple myeloma (MM) patients, underscoring the need for new therapeutic combinations. […] We hypothesized that effective combinations would reduce MYC expression and enhance p16 activity. […] These preclinical data identify potentially useful drug combinations for evaluation in drug-resistant MM and reveal potential mechanisms of combined drug sensitivity.
Described herein is the primary MIPE qHTS used to cherrypick compounds. Validated compounds were then further tested for potential synergistic activiy.
[1] Peat TJ, Gaikwad SM, Dubois W, Gyabaah-Kessie N, Zhang S, Gorjifard S, Phyo Z, Andres M, Hughitt VK, Simpson RM, Miller MA, Girvin AT, Taylor A, Williams D, D'Antonio N, Zhang Y, Rajagopalan A, Flietner E, Wilson K, Zhang X, Shinn P, Klumpp-Thomas C, McKnight C, Itkin Z, Chen L, Kazandijian D, Zhang J, Michalowski AM, Simmons JK, Keats J, Thomas CJ, Mock BA. Drug combinations identified by high-throughput screening promote cell cycle transition and upregulate Smad pathways in myeloma. Cancer Lett. 2023 Aug 1;568:216284. doi: 10.1016/j.canlet.2023.216284. Epub 2023 Jun 24. PMID: 37356470; PMCID: PMC10408729.
SEQUENCE No. (e.g., 1, 2, 3, etc.); […] (e.g., Cells, Incubation, Reagent, etc.); VALUE and DESCRIPTION.
1; Cells; 5 uL; white, solid bottom 1536-well Greiner assay plate.
2; Compounds; 23 nL; Kalypsis pin tool (Wako USA) equipped with a 1536-well pin head to transfer to the assay plates.
3; Incubation; 48 hours; 37C incubation.
4; Reagent;5uL; CellTiter Glo (Promega).
5; Detector; 425V; Luminescence; Viewlux PerkinElmer.
NOTES (numbers refer to Sequence numbers above)
1. The cell-based screening methods employed in this study were like those previously published. Briefly, the corresponding myeloma cell lines were screened in 1,536-well plates with 500 cells, 5-uL per well for inhibition of cell viability (assessed by measuring ATP levels with CellTiterGlo).
2. NCATS MIPE 4.0 library of approved and investigational drugs were added using the Kalypsis pin tool. Wells treated with DMSO only for 100% viability and media only wells for 0% viability were used as controls.
3. The assay plates were covered and incubated for 48 hours in a 37C, 5% CO2 incubator with controlled humidity.
4. After 48 hours, CellTilter-GloTM luminescent substrate mix (Promega) reagent was added to the assay plate and plates we incubated for 5 min at room temperature.
5. Signal was measured as median relative luminescence units on a ViewLux (PerkinElmer) multiplate reader.
[1] Heske CM, Davis MI, Baumgart JT, Wilson K, Gormally MV, Chen L, Zhang X, Ceribelli M, Duveau DY, Guha R, Ferrer M, Arnaldez FI, Ji J, Tran HL, Zhang Y, Mendoza A, Helman LJ, Thomas CJ. Matrix Screen Identifies Synergistic Combination of PARP Inhibitors and Nicotinamide Phosphoribosyltransferase (NAMPT) Inhibitors in Ewing Sarcoma. Clin Cancer Res. 2017 Dec 1;23(23):7301-7311. doi: 10.1158/1078-0432.CCR-17-1121. Epub 2017 Sep 12. PMID: 28899971; PMCID: PMC6636827.
Potency means the concentration at half of the fitted maximal effect.

Structure (SMILES) | Potency
COc1c(O)cc2c(c1O)[C@@H]1O[C@H](CO)[C@@H](O)[C@H](O)[C@H]1OC2=O | inactive
Cc1cc(O)c2c(c1)C(=O)c1cc(O)cc(O)c1C2=O | inactive
Cc1cc(=O)oc2cc(O)ccc12 | inactive
CCC[C@@H]1C[C@@H](C(=O)N[C@@H]([C@H]2O[C@H](SC)[C@H](O)[C@@H](O)[C@H]2O)[C@@H](C)O)N(C)C1 | inactive
Nc1ccc(S(N)(=O)=O)cc1 | inactive
O=C1c2ccccc2-c2n[nH]c3cccc1c23 | inactive
Nc1cc(C(Cl)=C(Cl)Cl)c(S(N)(=O)=O)cc1S(N)(=O)=O | inactive
COc1cc2c(cc1OC)C1CC(=O)C(CC(C)C)CN1CC2 (stereo not given) | inactive
CCC1=C(C)CN(C(=O)NCCc2ccc(S(=O)(=O)NC(=O)NC3CCC(C)CC3)cc2)C1=O (stereo not given) | inactive
CCN(CC)CCOc1ccc(Cc2ccccc2)cc1 | inactive
Cc1nc2n(c(=O)c1CCN1CCC(c3noc4cc(F)ccc34)CC1)CCCC2 | inactive
CCC(C)(Oc1ccc(C2(c3ccc(OC(C)(CC)C(=O)O)cc3)CCCCC2)cc1)C(=O)O (stereo not given) | inactive
O=C(CS(=O)Cc1ccco1)NCC=CCOc1cc(CN2CCCCC2)ccn1 (stereo not given) | inactive
CCOc1cc(CC(=O)N[C@@H](CC(C)C)c2ccccc2N2CCCCC2)ccc1C(=O)O | inactive
O=C(OC1C[C@H]2CC[C@@H](C1)[N+]21CCCC1)C(O)(c1ccccc1)c1ccccc1 (stereo not given in full) | inactive
N=C(N=C(N)N)N1CCOCC1 | inactive
Cc1c(OCC(F)(F)F)ccnc1CS(=O)c1nc2ccccc2[nH]1 (stereo not given) | 16.6 µM (active)
Nc1cccc2c1CN(C1CCC(=O)NC1=O)C2=O (stereo not given) | inactive
C[C@@H](c1ncncc1F)[C@](O)(Cn1cncn1)c1ccc(F)cc1F | inactive
C[C@]12CCC(=O)C=C1CC[C@@H]1[C@H]2[C@@H](O)C[C@@]2(C)[C@H]1CC[C@]2(O)C(=O)CO | inactive

Structure (SMILES) | Potency
Nc1ccn([C@@H]2O[C@H](CO)[C@@H](O)C2O)c(=O)n1 (stereo not given in full) | inactive
O=C(NCCO[N+](=O)[O-])c1cccnc1 | inactive
N[C@@H](Cc1cc(I)c(Oc2cc(I)c(O)c(I)c2)c(I)c1)C(=O)O | inactive
CCCCCCCCCCCCCCCCCCCCCCO | inactive
CC(C)c1ccc2oc3nc(N)c(C(=O)O)cc3c(=O)c2c1 | inactive
CCOC(=O)C1=C[C@@H](OC(CC)CC)[C@H](NC(C)=O)[C@@H](N)C1 | inactive
CNC[C@@H](O)[C@@H](O)[C@H](O)[C@H](O)CO | inactive
CC(=O)NC[C@H]1CN(c2ccc(N3CCOCC3)c(F)c2)C(=O)O1 | inactive
O=C(O)CCNC(=O)c1ccc(N=Nc2ccc(O)c(C(=O)O)c2)cc1 | inactive
Cc1cccc(C)c1OCC(=O)N[C@@H](Cc1ccccc1)[C@@H](O)C[C@H](Cc1ccccc1)NC(=O)[C@H](C(C)C)N1CCCNC1=O | 20.9 µM (active)
CC(S)C(=O)NCC(=O)O (stereo not given) | inactive
O=c1c(O)c(-c2cc(O)c(O)c(O)c2)oc2cc(O)cc(O)c12 | inactive
CCc1nc(N)nc(N)c1-c1ccc(Cl)cc1 | 2.35 µM (active)
CNC[C@H](O)c1ccc(O)c(O)c1 | 38.2 µM (active)
S=c1nc[nH]c2nc[nH]c12 | 16.6 µM (active)
COc1c2occc2cc2ccc(=O)oc12 | inactive
Cc1nc(-c2ccc(OCC(C)C)c(C#N)c2)sc1C(=O)O | inactive
CN(C)CCCC1(c2ccc(F)cc2)OCc2cc(C#N)ccc21 (stereo not given) | inactive
CCCOc1ccc2nc(NC(=O)OC)[nH]c2c1 | 0.0066 µM (active)
Nc1nc(OCc2ccccc2)c2[nH]cnc2n1 | 13.2 µM (active)
